In PubChem BioAssay AID2227 (Johns Hopkins Ion Channel Center, 2009) one finds B-score data, which are given here for 109 molecules.

In all, about 310,000 compounds went through this assay and about 1,300 (0.42%) were called active.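 The calls were made as follows: active = B-score of calcium response area above 5 SD of library B-scores, with initial fluorescence ratio within 5 SD of library; inactive = the rest.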 The entries come from a sample that favours actives as a whole.

The target of this assay is Short transient receptor potential channel 4 (Mus musculus) (UniProt Q9QUQ5). Kind of assay: TRPC4 channel potentiators under submaximal DAMGO – cell-based, mouse TRPC4beta, HEK293 mu-opioid, Fluo-4 calcium, primary screen (AID 2227).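 As to B-score: B-score of integrated fluorescence ratio over time as area under calcium response.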 The note with it: DAMGO EC20, Fluo-4 Ca2+ flux, at 10 µM; hits give high values. In general terms: Calcium assays in cells follow changes in intracellular calcium, usually with a dye or a luminescent sensor.
Chain of Short transient receptor potential channel 4 (Mus musculus) (Q9QUQ5 whole entry, looked up): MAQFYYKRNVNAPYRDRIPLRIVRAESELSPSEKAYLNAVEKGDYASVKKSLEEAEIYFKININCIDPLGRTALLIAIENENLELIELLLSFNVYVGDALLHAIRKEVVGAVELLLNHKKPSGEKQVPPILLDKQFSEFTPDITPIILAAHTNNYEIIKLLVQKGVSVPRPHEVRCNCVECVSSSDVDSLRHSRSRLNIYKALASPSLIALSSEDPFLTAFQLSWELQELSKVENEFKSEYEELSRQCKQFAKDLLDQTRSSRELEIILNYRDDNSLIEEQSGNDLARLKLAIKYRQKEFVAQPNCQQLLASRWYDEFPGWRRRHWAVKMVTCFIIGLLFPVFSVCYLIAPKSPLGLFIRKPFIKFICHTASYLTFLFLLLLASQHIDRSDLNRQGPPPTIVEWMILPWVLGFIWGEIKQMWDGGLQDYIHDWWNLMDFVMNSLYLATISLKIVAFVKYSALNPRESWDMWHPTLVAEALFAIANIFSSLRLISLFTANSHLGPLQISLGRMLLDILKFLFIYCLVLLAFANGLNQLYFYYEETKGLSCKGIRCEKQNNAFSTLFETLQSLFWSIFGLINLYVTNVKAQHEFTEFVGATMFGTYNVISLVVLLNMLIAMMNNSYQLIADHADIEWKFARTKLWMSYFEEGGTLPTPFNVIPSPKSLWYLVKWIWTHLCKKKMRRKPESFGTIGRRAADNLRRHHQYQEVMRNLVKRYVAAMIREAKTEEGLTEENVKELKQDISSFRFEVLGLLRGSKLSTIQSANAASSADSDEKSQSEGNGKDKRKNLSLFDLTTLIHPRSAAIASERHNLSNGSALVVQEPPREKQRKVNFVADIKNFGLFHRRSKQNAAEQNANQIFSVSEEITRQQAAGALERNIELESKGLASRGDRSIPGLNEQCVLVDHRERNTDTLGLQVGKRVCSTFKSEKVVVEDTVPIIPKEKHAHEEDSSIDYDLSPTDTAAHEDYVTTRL
In the case of `CC(=O)c1ccc(N2CCN(C(=O)C3CCN(S(=O)(=O)c4ccc5c(c4)CC(C)N5C(=O)C4CC4)CC3)CC2)cc1` (centres undefined), the B-score is 19 (active). On to `CC1CN(CCOc2ccccc2[N+](=O)[O-])CC(C)O1` (centres undefined), for which the B-score entry is “inactive”.

Turning to `Cc1ccc(NC(=S)NC(=O)c2ccc(-c3ccccc3)cc2)cc1`, the B-score entry is “inactive”. The entry for `C[C@]12C=CC(=O)C=C1CC[C@@H]1[C@@H]2C(=O)C[C@@]2(C)[C@H]1CC[C@]2(O)C(=O)CO` is “inactive”.

`N#Cc1cccc(OC(=O)c2ccc3c(=O)n4c(nc3c2)CCC4)c1`: the B-score entry was “inactive”.

Consider `CN(N)c1nc(N2CCCC2)nc(N2CCCC2)n1`, for which the B-score result was “inactive”. The entry for `COC(=O)Cc1csc(/N=C/c2c(O)n(-c3cccc(C(F)(F)F)c3)c(=O)c3ccccc23)n1` is “inactive”; for `C/C(=N\N1CCN(Cc2ccc(C)cc2)CC1)c1ccco1` it is “inactive”. On to `O=C(/C=C/c1ccc(Cl)c([N+](=O)[O-])c1)c1ccc(O)cc1`, for which the B-score result was “inactive”. The entry for `O=C(c1ccc(Cl)s1)N(Cc1nnc(-c2ccccc2Cl)o1)C1CC1` is “inactive”; for `CCc1ccc2c(c1)C1(NN=C(c3ccccc3)S1)C(=O)N2` (centres undefined) it is 11 (active); for `Cc1ncc([N+](=O)[O-])n1CCOC(=O)c1ccc(Br)cc1` it is “inactive”.

With `CCn1cc(CN2CCN(CC(C)(C)C)C(CCO)C2)c2ccccc21` (centres undefined), the B-score result was “inactive”. For `CC(NC(=O)COc1ccc(-c2ccccc2)cc1)C1CCCO1` (centres undefined), the B-score entry was “inactive”. The result for `Clc1c(OCCCn2ccnc2)ccc2ccccc12` reads 15 (active); that for `O=C(Nc1cccc(F)c1)c1coc(=O)c(Br)c1`, “inactive”; that for `Cc1cccc(C)c1NC(=O)C1(N(C(=O)c2ccccn2)c2ccc(O)cc2)CCCCC1`, “inactive”. As to `CN(C)CCOCCOc1ccc(Cl)c2ccccc12`, the B-score entry was “inactive”. The result for `Cc1cccn2c(=O)c(C=O)c(Nc3ccc(S(N)(=O)=O)cc3)nc12` reads “inactive”. As to `O=S(=O)(c1ccccc1)c1nc(-c2ccccc2)oc1NCCCN1CCOCC1`, the B-score entry was “inactive”.

For `CC1CCCCC1NC(=O)CO/N=C/c1ccc(OC(F)F)cc1` (centres undefined), the B-score entry was “inactive”. The entry for `CCOC(=O)NN1C(=O)c2ccccc2NC1c1ccccc1O` (centres undefined) is “inactive”.

For `CCOc1ccc(Nc2nc(Cc3nnc(SCC(=O)c4ccc(C)cc4)o3)cs2)cc1`, the B-score is 30 (active). `c1ccc(Cc2ccc(OCCn3ccnc3)cc2)cc1`: the B-score entry is “inactive”. The result for `COc1cccc(/C=C/C(=O)OCC(=O)N2CCCc3ccccc32)c1` reads “inactive”; that for `CC(=O)c1ccc(N2CCN(S(=O)(=O)c3ccc4c(c3)CC(=O)N4C)CC2)cc1`, “inactive”. The entry for `COc1ccc([N+](=O)[O-])cc1NC(=O)CC1SC(=Nc2cccc(C)c2C)N(/N=C(\C)c2ccc(C)cc2)C1=O` (centres undefined) is “inactive”; for `CC(OC(=O)CCCc1c[nH]c2ccccc12)C(=O)Nc1ccc(S(N)(=O)=O)cc1` (centres undefined) it is “inactive”. The result for `C/C(=N\NC(=S)NC1CCCCC1)c1ccc(C)o1` reads “inactive”. With `O=c1c2ccccc2oc2nc3n(c(=O)c12)CCCS3`, the B-score result was “inactive”.

On to `COc1cc(C(=S)N2CCOCC2)ccc1O`, for which the B-score is 42 (active). Take `O=S(=O)(c1ccc(Br)cc1)c1nc(-c2ccccc2)oc1N1CCOCC1`: the B-score is 11 (active). Turning to `COC(C[C@H](O)CC(=O)COCc1ccccc1)OC`, the B-score result is “inactive”.

Take `CCn1c(O)c(N=NC(=O)c2cccc(S(=O)(=O)N3CCCCC3)c2)c2ccccc21`: the B-score was 15 (active). The entry for `COCCNC(=S)N1CCC(NC(=O)C23CC4CC(CC(C4)C2)C3)CC1` is “inactive”; for `COc1ccccc1CNS(=O)(=O)CC12CCC(CC1=O)C2(C)C` (centres undefined) it is “inactive”; for `O=C(COc1ccc(Cl)cc1)Nc1ccc2c(c1)OCO2` it is “inactive”. The result for `CCOC(=O)C1=C(c2ccc(OC)cc2)C(=O)c2ccccc2C1=O` reads “inactive”; that for `COc1nnc(-c2ccc(C)c(S(=O)(=O)N(C)C)c2)c2ccccc12`, “inactive”. Consider `NC(N)=N/N=C/c1ccc(Cl)c([N+](=O)[O-])c1`, for which the B-score was 16 (active). `O=C(CN1CCN(c2ncc(C(F)(F)F)cc2Cl)CC1)Nc1ccc2c(c1)OCO2`: the B-score was 10 (active).

Turning to `COc1ccc(N2CC(C(=O)NCCN3C(=O)S/C(=C\c4cccnc4)C3=O)CC2=O)c(OC)c1` (centres undefined), the B-score entry is “inactive”. The result for `N=c1c2c3c(sc2ncn1CCCN1CCOCC1)CCCCC3` reads “inactive”; that for `COc1ccc(C)cc1NC(=S)N1CCOCC1`, “inactive”.

With `CCOc1ccc(NS(=O)(=O)c2ccc(C)c(C(N)=O)c2)cc1`, the B-score entry is “inactive”.

Consider `C/C(=C/c1ccccc1)C(=O)N1CCN(c2ccccc2)CC1`, for which the B-score entry is “inactive”.

In the case of `Cc1cccn2c(=O)c(/C=C(\C#N)S(=O)(=O)c3ccc(Cl)cc3)c(N3CCC(C(N)=O)CC3)nc12`, the B-score result was “inactive”. The result for `COc1nc(NC2CCCCC2)nc(N2CCCCCC2)n1` reads “inactive”; that for `N=c1c2c3c(sc2ncn1N)CCCC3`, “inactive”; that for `O=S(=O)(c1ccc(F)cc1)N1CCN(Cc2ccccc2C(F)(F)F)CC1`, 11 (active). Consider `O=C(CN1CCN(Cc2ccccc2)CC1)Nc1ccc(F)c(F)c1`, for which the B-score entry is “inactive”. The result for `CN1CCN(CCCCOc2cccc3ccccc23)CC1` reads “inactive”; that for `Cc1cc(S(=O)(=O)c2cc3ccc(O)c(C)c3oc2=O)ccc1F`, “inactive”; that for `Cc1ccc(N2C(=O)C(NC(=O)c3c(F)cccc3F)(C(F)(F)F)C3=C2CC(C)(C)CC3=O)cc1` (centres undefined), 119 (active). Take `O=C(Nc1nnc(SCc2ccccc2Cl)s1)c1cccc([N+](=O)[O-])c1`: the B-score is 12 (active). In the case of `CCN(CC)CCNc1ccc(Cl)cc1[N+](=O)[O-]`, the B-score was 20 (active). Regarding `COCCN(CCOC)S(=O)(=O)c1ccc(/C(O)=C(\C#N)c2nc3ccccc3[nH]2)cc1`, the B-score was 11 (active). The entry for `Cc1cccc(Cn2c(SCCO)nc3c2c(=O)n(C)c(=O)n3C)c1` is “inactive”. The entry for `CCc1nc2oc3ccccc3c(=O)c2c(=O)n1Cc1ccc(OC)cc1` is “inactive”; for `COC(=O)c1c(CCl)noc1C(=O)NC(C)C` it is “inactive”; for `O=C1c2ccccc2C(=O)c2c1cccc2N1CCN(Cc2ccccc2)CC1` it is 14 (active). The result for `CC1(C)CC(=O)C(N=Nc2c(F)cccc2F)=C(O)C1` reads “inactive”; that for `CCOc1ccc(S(=O)(=O)NCCCn2ccnc2)cc1NC(C)=O`, “inactive”; that for `O=C(NCCc1ccccc1)C1CC1`, “inactive”.

In the case of `CN1CCN(c2ccc(CNS(=O)(=O)c3cccc(F)c3)cc2)CC1`, the B-score result is “inactive”. In the case of `CCn1cc(C(=O)N2CC=C(c3ccccc3)CC2)c(=O)c2ccc(C)nc21`, the B-score entry was “inactive”. In the case of `Cc1sc2nc(SCCO)n(-c3ccccc3)c(=O)c2c1C`, the B-score entry was “inactive”. The entry for `CCOc1ccccc1NS(=O)(=O)c1c[nH]c(C(=O)OC)c1` is “inactive”; for `Cc1cccc(CCNC(=O)Cn2ncc3c([nH]c4ccc(C)cc43)c2=O)c1` it is “inactive”. On to `OC(CNCC1CCCO1)Cn1c2ccc(Br)cc2c2cc(Br)ccc21` (centres undefined), for which the B-score was 17 (active).

For `O=C(NCc1ccccc1)c1ccc(S(=O)(=O)Nc2cccc(C(F)(F)F)c2)cc1`, the B-score is 17 (active). Take `C=CCc1cc(C)ccc1OCCCn1ccnc1`: the B-score entry was “inactive”. Turning to `O=C(c1ccco1)N1CCN(C(=O)C2CCCN(S(=O)(=O)c3cccc4nsnc34)C2)CC1` (centres undefined), the B-score entry was “inactive”. As to `Cc1ccc(C)c(CN2CCC(CNC(=O)Nc3ccc(C)c(F)c3)CC2)c1`, the B-score was 10 (active). The entry for `CC(C)CC(COCc1ccc(Cl)cc1)N1CCN(C(=O)c2ccc(C(F)(F)F)cc2)CCC1=O` (centres undefined) is “inactive”; for `CN(C)CCCN(Cc1cc2cc3c(cc2[nH]c1=O)OCCO3)C(=O)NC1CCCCC1` it is “inactive”; for `Cc1ccc(/C=N/NC(=S)Nc2cccc(S(=O)(=O)N(C)C)c2)o1` it is “inactive”.

Regarding `Cc1ccc(C)c(OCCC(=O)Nc2cccc(S(=O)(=O)N3CCCC3)c2)c1`, the B-score result is “inactive”. The entry for `Cc1c(NC(=O)C(=O)N/N=C/c2cccs2)c(=O)n(-c2ccccc2)n1C` is “inactive”; for `O=C(O)c1cc2ccccc2c(=O)s1` it is “inactive”. With `CC(=C1C(=O)c2ccccc2C1=O)N1CCN(c2ccccn2)CC1`, the B-score result was “inactive”. The result for `COC(=O)C(C)Sc1nc2c(c(=O)n(C)c(=O)n2C)n1Cc1cccc(C)c1` (centres undefined) reads “inactive”; that for `O=C(Nc1cccc(Cl)c1N1CCOCC1)c1ccc2c(c1)OCCO2`, “inactive”; that for `CCOc1ccc(Nc2nc(Cc3nnc(SCC(=O)NC4CCCC4)n3C)cs2)cc1`, “inactive”.

For the molecule `CN(C)CCCNC(=O)/C=C/c1ccc(OCc2c(F)cccc2Cl)cc1`, the B-score was 16 (active). As to `CSc1ccccc1NC(=O)CN(C)CC(=O)Nc1ccc(Cl)cc1[N+](=O)[O-]`, the B-score entry is “inactive”. The result for `C(=N\n1cnnc1)/c1cccnc1` reads “inactive”; that for `CCN(CCn1cccn1)Cc1cn[nH]c1-c1ccc(OC)cc1F`, “inactive”; that for `N#Cc1ncc(C(F)(F)F)cc1Oc1cccnc1`, “inactive”. For `O=C(CN1CCN(S(=O)(=O)c2ccc(F)cc2)CC1)Nc1ccccc1F`, the B-score entry was “inactive”.

For the molecule `CCCc1nc2scc(-c3ccc(C)cc3)c2c(=O)n1N`, the B-score entry is “inactive”. The result for `CSc1nnc(C2CCCN(CC(=O)Nc3ccccc3N3CCOCC3)C2)n1C(C)C` (centres undefined) reads “inactive”; that for `O=c1c2ccccc2oc2nc(C3CCCCC3)n(Cc3ccco3)c(=O)c12`, 29 (active). The result for `C/C(=N\NC(=O)c1cc(-c2ccc(O)cc2)nc2ccccc12)c1cccnc1` reads “inactive”; that for `C=C(C)COc1ccc(-c2ncncc2-c2ccc(OC)cc2)c(O)c1`, “inactive”. The result for `COc1ccccc1NS(=O)(=O)c1ccc(C(=O)N2CCN(c3ccccc3O)CC2)cc1` reads “inactive”; that for `C=CCC1(C(=O)N(C)Cc2ccccc2)CCN(C(=O)OC(C)(C)C)CC1`, “inactive”; that for `C=CCN(Cc1nc(-c2cc(OC)c3c(c2)OCO3)oc1C)C1CCS(=O)(=O)C1` (centres undefined), “inactive”. Consider `CCCOc1ccc(Cn2ccnc2)cc1[N+](=O)[O-]`, for which the B-score entry was “inactive”. With `O=C1c2ccccc2C(=O)c2c1cccc2N1CCN(C/C=C/c2ccccc2)CC1`, the B-score result was “inactive”.

For the molecule `O=C1c2ccccc2C(=O)c2c1cccc2N1CCN(CCO)CC1`, the B-score result was “inactive”. Take `Cc1cccc(CN2CCC(CNC(=O)Nc3ccc(F)c(Cl)c3)CC2)c1`: the B-score result was “inactive”.

For the molecule `O=C1C(=O)N(CCN2CCOCC2)C(c2cccc(Cl)c2)/C1=C(/O)c1ccc2c(c1)OCO2` (centres undefined), the B-score result is “inactive”. Take `CS/C(=C\C(=O)c1ccco1)Nc1ccccc1Cl`: the B-score entry was “inactive”. The result for `FC(F)(F)COc1nc(N2CCCCC2)nc(N2CCNCC2)n1` reads 27 (active). As for `O=C(c1cc(Cl)cc(Cl)c1)N1CCC(=O)N(C(COCc2ccccc2)Cc2ccccc2)CC1` (centres undefined), the B-score was 12 (active).

Turning to `O=C(c1ccc(NS(=O)(=O)c2ccc3[nH]c(=O)[nH]c3c2)cc1)N1CCCCC1`, the B-score result is “inactive”.

With `Clc1cccc(Cl)c1OCCOCCNCc1ccccc1`, the B-score entry is “inactive”.

Turning to `CC(=O)Nc1ccc(S(=O)(=O)N2CCN(CCCOc3cc(C)ccc3C)CC2)cc1`, the B-score is 32 (active).
